Records with an inconclusive call do not appear. Activity calls are given as the source filed them. Rule for the calls, unless noted: active = hit-call score of the fitted dose curve at least 0.9, where 1 is the maximum; inconclusive = response in the unintended direction; inactive = score below 0.9.
How the values were obtained:
[1] = ATG_TCF_b_cat_CIS: Attagene CIS-FACTORIAL HepG2 Assay for human T-Cell-Factor with beta-catenin (TCF/b-cat) (AID 2282965; active = hit-call score of the fitted dose curve at least 0.9, where 1 is the maximum; inactive = score below 0.9); settings: HepG2 TCF/beta-catenin cis-reporter transcription, actives raise or lower the signal
Outline: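 Endogenous TCF/LEF activity read as reporter transcript level via RT-PCR and capillary electrophoresis fluorescence in transfected HepG2, 24 h exposure; gain or loss of signal fitted against DMSO controls.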

[2] = ATG_TAL_CIS: Attagene CIS-FACTORIAL HepG2 Assay for human TAL Basal Promoter (AID 2282966; active = hit-call score of the fitted dose curve at least 0.9, where 1 is the maximum; inactive = score below 0.9;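 note: background control endpoint measuring basal TAL promoter reporter mRNA not a specific factor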); settings: HepG2 Attagene cis-factorial TAL promoter reporter; actives raise or lower the signal
Outline: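 After 24 hours of chemical exposure, transfected HepG2 cells yielded RNA that was converted to 6-FAM-labelled, HpaI-digested reporter fragments for capillary electrophoresis. Values derive from bidirectional fitting against DMSO controls.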

[3] = ATG_TGFb_CIS: Attagene CIS-FACTORIAL HepG2 Assay for human Transforming Growth Factor (TGF) (AID 2282967; active = hit-call score of the fitted dose curve at least 0.9, where 1 is the maximum; inactive = score below 0.9); settings: HepG2 Attagene CIS TGFb reporter, mRNA transcription; actives raise or lower the signal
Outline: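 HepG2 cells transiently transfected with cis-promoter-driven multiplexed reporter units; 24 h compound exposure. Reporter mRNA measured by RT-PCR, 6-FAM labeling, HpaI digestion and capillary electrophoresis; bidirectional fit versus DMSO baseline.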

[4] = ATG_VDRE_CIS: Attagene CIS-FACTORIAL HepG2 Assay for human Vitamin D Receptor Element (VDRE) (AID 2282968; active = hit-call score of the fitted dose curve at least 0.9, where 1 is the maximum; inactive = score below 0.9); settings: HepG2 VDRE cis-reporter transcription, actives raise or lower the signal
Outline: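 Measures endogenous factor activity through cis-element-driven reporter transcripts in transiently transfected HepG2. Cells are treated 24 h; reporter mRNA is quantified by RT-PCR and capillary electrophoresis; fitting is bidirectional.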

[5] = biological target: Nuclear receptor subfamily 1 group I member 3 (Homo sapiens) (UniProt Q14994); assay: ATG_CAR_TRANS: Attagene TRANS-FACTORIAL HepG2 Assay for human Constitutive Androstane Receptor (CAR) (AID 2282969); settings: HepG2 Attagene TRANS-FACTORIAL CAR reporter;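 note: activators raise reporter mRNA above DMSO so AC50 marks induction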
Chain of Nuclear receptor subfamily 1 group I member 3 (Homo sapiens) (Q14994 whole entry, looked up, the tested form may be a part): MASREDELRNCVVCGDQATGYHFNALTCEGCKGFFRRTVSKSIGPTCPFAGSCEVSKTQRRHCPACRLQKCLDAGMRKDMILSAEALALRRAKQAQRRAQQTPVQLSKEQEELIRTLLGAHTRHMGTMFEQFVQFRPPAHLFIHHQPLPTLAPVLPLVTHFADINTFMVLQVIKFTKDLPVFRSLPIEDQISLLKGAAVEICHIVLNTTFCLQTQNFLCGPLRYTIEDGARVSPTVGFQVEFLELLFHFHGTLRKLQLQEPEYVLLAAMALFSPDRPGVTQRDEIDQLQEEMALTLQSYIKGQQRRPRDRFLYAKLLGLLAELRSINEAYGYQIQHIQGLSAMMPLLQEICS
Outline: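 Signal is reporter mRNA induction relative to DMSO, measured 24 h after dosing by RT-PCR with fluorescent primer extension and capillary electrophoresis. Human HepG2 liver cells carried transiently transfected chimeric NR-Gal4/GAL4-UAS reporter constructs.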

[6] = biological target: Estrogen receptor (Homo sapiens) (UniProt P03372); assay: ATG_ERa_TRANS: Attagene TRANS-FACTORIAL HepG2 Assay for human Estrogen Receptor alpha (ERa) (AID 2282970); settings: HepG2 Attagene TRANS ERa GAL4 reporter, mRNA
Chain of Estrogen receptor (Homo sapiens) (P03372 whole entry, looked up, the tested form may be a part): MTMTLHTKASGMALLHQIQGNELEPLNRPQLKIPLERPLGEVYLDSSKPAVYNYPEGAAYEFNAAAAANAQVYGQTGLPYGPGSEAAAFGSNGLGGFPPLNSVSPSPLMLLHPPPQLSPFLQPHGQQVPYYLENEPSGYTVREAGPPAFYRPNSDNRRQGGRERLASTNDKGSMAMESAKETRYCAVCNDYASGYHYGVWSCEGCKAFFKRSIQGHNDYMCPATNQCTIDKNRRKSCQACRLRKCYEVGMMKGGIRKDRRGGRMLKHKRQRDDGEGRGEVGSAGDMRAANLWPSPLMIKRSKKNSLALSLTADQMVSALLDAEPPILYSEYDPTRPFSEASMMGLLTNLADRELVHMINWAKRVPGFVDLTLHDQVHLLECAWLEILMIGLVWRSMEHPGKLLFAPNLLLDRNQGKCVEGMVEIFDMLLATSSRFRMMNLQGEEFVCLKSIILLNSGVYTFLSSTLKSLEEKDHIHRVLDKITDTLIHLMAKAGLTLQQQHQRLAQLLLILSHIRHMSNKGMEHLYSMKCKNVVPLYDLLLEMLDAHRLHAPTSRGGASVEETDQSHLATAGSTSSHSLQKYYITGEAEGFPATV
Outline: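 Liver-derived HepG2 cells expressing chimeric nuclear receptor-Gal4 proteins from transient transfection were exposed for 24 hours. Gain of reporter mRNA signal versus DMSO, read by capillary electrophoresis of FAM-labelled PCR products, was recorded.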

[7] = biological target: X-box-binding protein 1 (Homo sapiens) (UniProt P17861); assay: ATG_Xbp1_CIS: Attagene CIS-FACTORIAL HepG2 Assay for human X-box Binding Protein 1 (XBP1) (AID 2282972; active = hit-call score of the fitted dose curve at least 0.9, where 1 is the maximum; inactive = score below 0.9); settings: HepG2 XBP1 cis-element reporter, Attagene multiplex; actives raise or lower the signal
Chain of X-box-binding protein 1 (Homo sapiens) (P17861 whole entry, looked up): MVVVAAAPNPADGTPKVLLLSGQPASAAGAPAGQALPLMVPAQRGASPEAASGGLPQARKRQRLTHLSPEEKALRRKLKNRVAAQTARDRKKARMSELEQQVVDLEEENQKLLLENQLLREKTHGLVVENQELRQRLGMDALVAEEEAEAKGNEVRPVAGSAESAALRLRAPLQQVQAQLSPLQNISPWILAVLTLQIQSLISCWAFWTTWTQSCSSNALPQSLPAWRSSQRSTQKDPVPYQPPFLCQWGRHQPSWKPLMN
Outline: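 Human hepatoma HepG2, cis-element reporter system, 24 h treatment; mRNA quantified by RT-PCR/CE fluorescence; fit relative to DMSO.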

[8] = ATG_M_19_TRANS: Attagene TRANS-FACTORIAL HepG2 Assay for M19 Transcription Factor (Internal Marker) (AID 2282974); settings: HepG2 Attagene TRANS-FACTORIAL M19 internal marker reporter
Outline: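 HepG2 cells transiently transfected with multiple GAL4-UAS reporter transcription units were exposed to chemicals for 24 h. Reporter mRNA was read by RT-PCR, 6-FAM primer extension, HpaI digestion and capillary electrophoresis; gain of signal fitted relative to DMSO.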

[9] = ATG_GAL4_TRANS: Attagene TRANS-FACTORIAL HepG2 Assay for GAL4 (Internal Marker) (AID 2282976); settings: HepG2 Attagene TRANS GAL4 internal marker reporter
Outline: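 First, HepG2 cells were transfected with reporter units under GAL4-UAS control. Next, they were treated with chemical for 24 h. Finally, RNA was reverse-transcribed, PCR-amplified, FAM-labelled and resolved by capillary electrophoresis, with induction scored against DMSO.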

[10] = biological target: Glucocorticoid receptor (Homo sapiens) (UniProt P04150); assay: ATG_GR_TRANS: Attagene TRANS-FACTORIAL HepG2 Assay for human Glucocorticoid Receptor (GR) (AID 2282978); settings: HepG2 Attagene TRANS GR reporter, mRNA transcription;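 note: activators score as hits since higher reporter transcript over DMSO is fitted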
Chain of Glucocorticoid receptor (Homo sapiens) (P04150 whole entry, looked up, the tested form may be a part): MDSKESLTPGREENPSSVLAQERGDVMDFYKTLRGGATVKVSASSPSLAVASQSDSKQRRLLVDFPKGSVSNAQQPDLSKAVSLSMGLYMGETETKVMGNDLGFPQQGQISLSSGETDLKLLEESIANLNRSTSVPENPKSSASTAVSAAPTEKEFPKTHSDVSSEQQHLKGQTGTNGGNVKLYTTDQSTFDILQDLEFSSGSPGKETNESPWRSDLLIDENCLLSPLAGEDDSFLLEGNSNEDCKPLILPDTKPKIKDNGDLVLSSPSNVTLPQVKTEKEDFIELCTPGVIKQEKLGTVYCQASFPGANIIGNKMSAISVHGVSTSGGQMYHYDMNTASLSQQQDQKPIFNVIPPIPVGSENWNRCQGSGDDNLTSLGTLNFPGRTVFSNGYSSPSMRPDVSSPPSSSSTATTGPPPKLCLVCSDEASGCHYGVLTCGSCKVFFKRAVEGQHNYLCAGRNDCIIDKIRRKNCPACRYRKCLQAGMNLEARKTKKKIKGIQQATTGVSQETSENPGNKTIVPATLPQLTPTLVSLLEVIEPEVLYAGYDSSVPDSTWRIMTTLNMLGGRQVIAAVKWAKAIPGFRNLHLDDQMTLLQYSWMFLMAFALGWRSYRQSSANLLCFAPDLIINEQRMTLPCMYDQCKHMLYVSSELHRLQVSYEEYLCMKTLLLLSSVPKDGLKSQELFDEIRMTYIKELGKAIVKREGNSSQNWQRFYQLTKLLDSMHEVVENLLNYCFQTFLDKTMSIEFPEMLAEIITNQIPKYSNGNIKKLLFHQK
Outline: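 HepG2 cells transiently transfected with multiplexed reporter units in which chimeric NR-GAL4 proteins drive GAL4-UAS reporters; 24 h compound exposure. Reporter mRNA measured by RT-PCR, 6-FAM labelling, HpaI digestion and capillary electrophoresis; gain-of-signal fitted versus DMSO.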

[11] = biological target: Oxysterols receptor LXR-alpha (Homo sapiens) (UniProt Q13133); assay: ATG_LXRa_TRANS: Attagene TRANS-FACTORIAL HepG2 Assay for human Liver X Receptor alpha (LXRa) (AID 2282980); settings: HepG2 Attagene TRANS reporter, LXRa transactivation
Chain of Oxysterols receptor LXR-alpha (Homo sapiens) (Q13133 whole entry, looked up, the tested form may be a part): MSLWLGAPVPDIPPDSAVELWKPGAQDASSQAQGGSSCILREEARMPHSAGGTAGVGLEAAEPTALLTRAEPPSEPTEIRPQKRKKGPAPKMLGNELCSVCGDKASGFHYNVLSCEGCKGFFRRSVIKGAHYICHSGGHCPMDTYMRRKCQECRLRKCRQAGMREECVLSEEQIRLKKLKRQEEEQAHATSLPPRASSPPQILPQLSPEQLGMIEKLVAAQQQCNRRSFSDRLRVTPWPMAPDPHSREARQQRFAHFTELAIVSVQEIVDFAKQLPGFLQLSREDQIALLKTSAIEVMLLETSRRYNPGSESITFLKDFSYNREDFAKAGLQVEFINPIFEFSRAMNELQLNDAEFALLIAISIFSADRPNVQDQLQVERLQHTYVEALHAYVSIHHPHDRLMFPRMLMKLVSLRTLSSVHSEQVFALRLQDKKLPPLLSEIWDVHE
Outline: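 Transfect HepG2 with GAL4-UAS multiplex reporter constructs (TRANS format, chimeric receptor-GAL4); treat 24 h; extract RNA, reverse-transcribe, PCR-amplify, FAM-label, HpaI-digest; resolve fragments by capillary electrophoresis. Upward response vs DMSO.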

[12] = ATG_M_32_TRANS: Attagene TRANS-FACTORIAL HepG2 Assay for M32 Transcription Factor (Internal Marker) (AID 2282984); settings: HepG2 Attagene TRANS M32 internal marker reporter;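 note: transcript level of a background control reporter unit measured by RT-PCR and capillary electrophoresis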
Outline: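 Cell-based TRANS-format assay in HepG2: exogenous chimeric GAL4 reporter units transiently expressed, compounds applied 24 h. Reporter mRNA detected by RT-PCR plus capillary electrophoresis; this readout is an internal background marker.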

[13] = biological target: Nuclear receptor subfamily 4 group A member 2 (Homo sapiens) (UniProt P43354); assay: ATG_NURR1_TRANS: Attagene TRANS-FACTORIAL HepG2 Assay for human Nuclear Receptor Related Protein 1 (NURR1) (AID 2282985); settings: HepG2 Attagene TRANS reporter, mRNA readout
Chain of Nuclear receptor subfamily 4 group A member 2 (Homo sapiens) (P43354 whole entry, looked up, the tested form may be a part): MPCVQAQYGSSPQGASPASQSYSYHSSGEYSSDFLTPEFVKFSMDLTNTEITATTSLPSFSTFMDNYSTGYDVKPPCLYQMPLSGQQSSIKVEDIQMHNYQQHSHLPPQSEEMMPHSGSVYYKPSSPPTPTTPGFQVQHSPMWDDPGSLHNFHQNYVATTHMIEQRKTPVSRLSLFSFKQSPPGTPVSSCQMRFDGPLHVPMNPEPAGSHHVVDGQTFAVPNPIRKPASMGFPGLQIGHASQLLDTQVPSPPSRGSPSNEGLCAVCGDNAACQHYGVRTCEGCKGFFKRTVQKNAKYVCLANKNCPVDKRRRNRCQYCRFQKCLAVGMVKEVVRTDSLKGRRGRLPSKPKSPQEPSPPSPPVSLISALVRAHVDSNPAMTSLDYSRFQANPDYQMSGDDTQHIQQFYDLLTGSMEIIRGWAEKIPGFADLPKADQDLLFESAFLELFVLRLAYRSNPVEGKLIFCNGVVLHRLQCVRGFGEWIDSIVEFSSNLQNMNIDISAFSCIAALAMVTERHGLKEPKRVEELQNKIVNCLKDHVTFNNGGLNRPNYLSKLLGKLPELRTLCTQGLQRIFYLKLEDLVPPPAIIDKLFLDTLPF
Outline: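 Measures transcriptional activation by an exogenous NR-Gal4 chimera in transfected HepG2 liver cells. After 24 h, reporter RNA is reverse-transcribed, amplified and resolved by capillary electrophoresis; DMSO defines baseline.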

[14] = biological target: Transcriptional activator Myb (Homo sapiens) (UniProt P10242); assay: ATG_Myb_CIS: Attagene CIS-FACTORIAL HepG2 Assay for human Myeloblastosis (Myb) Proto-Oncogene Transcription Factor (AID 2282986; active = hit-call score of the fitted dose curve at least 0.9, where 1 is the maximum; inactive = score below 0.9); settings: HepG2 Attagene CIS-FACTORIAL Myb reporter transcription; actives raise or lower the signal
Chain of Transcriptional activator Myb (Homo sapiens) (P10242 whole entry, looked up): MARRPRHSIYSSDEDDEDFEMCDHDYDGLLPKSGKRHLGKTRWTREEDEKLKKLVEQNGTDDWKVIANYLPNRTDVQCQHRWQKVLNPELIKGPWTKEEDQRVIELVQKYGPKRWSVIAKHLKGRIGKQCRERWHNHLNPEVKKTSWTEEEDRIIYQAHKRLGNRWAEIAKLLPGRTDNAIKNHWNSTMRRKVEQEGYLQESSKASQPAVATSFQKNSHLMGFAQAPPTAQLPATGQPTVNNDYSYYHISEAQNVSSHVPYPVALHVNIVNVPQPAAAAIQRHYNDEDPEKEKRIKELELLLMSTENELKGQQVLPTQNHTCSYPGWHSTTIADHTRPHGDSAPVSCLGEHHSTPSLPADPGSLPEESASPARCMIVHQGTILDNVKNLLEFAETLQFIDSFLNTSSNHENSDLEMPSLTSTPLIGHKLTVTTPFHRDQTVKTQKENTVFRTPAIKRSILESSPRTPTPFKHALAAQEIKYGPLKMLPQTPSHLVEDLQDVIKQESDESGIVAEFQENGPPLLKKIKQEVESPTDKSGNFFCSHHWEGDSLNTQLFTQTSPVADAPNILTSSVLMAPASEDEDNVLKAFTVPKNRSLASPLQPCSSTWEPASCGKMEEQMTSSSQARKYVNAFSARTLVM
Outline: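 HepG2 cells were transiently transfected with cis-regulated multiple reporter transcription units reflecting endogenous Myb activity, then exposed to compound for 24 hours. Reporter mRNA was measured by RT-PCR with capillary electrophoresis; bidirectional fitting versus DMSO baseline.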

[15] = biological target: Steroid hormone receptor ERR1 (Homo sapiens) (UniProt P11474); assay: ATG_ERRa_TRANS: Attagene TRANS-FACTORIAL HepG2 Assay for human Estrogen-Related Receptor alpha (ERRa) (AID 2282971); settings: HepG2 Attagene TRANS reporter, ERRa transactivation
Outline: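 Reporter transcript induction was quantified by RT-PCR and capillary electrophoresis of FAM-labelled, HpaI-cut products after 24 h treatment of HepG2 cells carrying transiently transfected GAL4-UAS reporter units and an exogenous ERRa-Gal4 fusion; activity scored as increase over DMSO.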

[16] = biological target: Estrogen-related receptor gamma (Homo sapiens) (UniProt P62508); assay: ATG_ERRg_TRANS: Attagene TRANS-FACTORIAL HepG2 Assay for human Estrogen-Related Receptor gamma (ERRg) (AID 2282977); settings: HepG2 Attagene TRANS reporter, ERRg transactivation;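 note: hits increase reporter signal over DMSO so potencies reflect activators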
Outline: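 Readout: fluorescent reporter-mRNA fragments resolved by capillary electrophoresis after RT-PCR and HpaI cut. Cells: transiently transfected HepG2 carrying GAL4-UAS reporters driven by exogenous NR-Gal4 chimeras, dosed 24 h. Activity fitted upward relative to DMSO baseline.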

[17] = biological target: Oxysterols receptor LXR-beta (Homo sapiens) (UniProt P55055); assay: ATG_LXRb_TRANS: Attagene TRANS-FACTORIAL HepG2 Assay for human Liver X Receptor beta (LXRb) (AID 2282981); settings: HepG2 Attagene TRANS GAL4-LXRb reporter, mRNA
Chain of Oxysterols receptor LXR-beta (Homo sapiens) (P55055 whole entry, looked up, the tested form may be a part): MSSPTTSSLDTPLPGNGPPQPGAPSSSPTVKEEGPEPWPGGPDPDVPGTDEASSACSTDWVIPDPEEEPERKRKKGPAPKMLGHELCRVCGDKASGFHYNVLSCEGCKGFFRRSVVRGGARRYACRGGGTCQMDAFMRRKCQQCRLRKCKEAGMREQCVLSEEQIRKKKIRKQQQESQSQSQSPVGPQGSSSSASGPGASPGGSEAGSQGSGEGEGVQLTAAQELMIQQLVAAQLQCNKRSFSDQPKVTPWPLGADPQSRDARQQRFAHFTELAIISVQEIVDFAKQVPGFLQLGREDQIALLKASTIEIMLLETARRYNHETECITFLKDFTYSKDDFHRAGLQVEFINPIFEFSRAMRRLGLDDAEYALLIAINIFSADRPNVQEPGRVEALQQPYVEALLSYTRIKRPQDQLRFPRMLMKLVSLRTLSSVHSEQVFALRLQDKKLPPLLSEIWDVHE
Outline: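 After 24 h of chemical treatment, transfected HepG2 cells yield total RNA; reporter cDNA is PCR-amplified, FAM-labelled, HpaI-cut and run on capillary electrophoresis. Signal reflects chimeric LXRb-Gal4 activity on GAL4-UAS reporters.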

[18] = biological target: Hepatocyte nuclear factor 4-alpha (Homo sapiens) (UniProt P41235); assay: ATG_HNF4a_TRANS: Attagene TRANS-FACTORIAL HepG2 Assay for human Hepatocyte Nuclear Factor 4 alpha (HNF4a) (AID 2282982); settings: HepG2 HNF4a transactivation reporter, mRNA readout
Chain of Hepatocyte nuclear factor 4-alpha (Homo sapiens) (P41235 whole entry, looked up): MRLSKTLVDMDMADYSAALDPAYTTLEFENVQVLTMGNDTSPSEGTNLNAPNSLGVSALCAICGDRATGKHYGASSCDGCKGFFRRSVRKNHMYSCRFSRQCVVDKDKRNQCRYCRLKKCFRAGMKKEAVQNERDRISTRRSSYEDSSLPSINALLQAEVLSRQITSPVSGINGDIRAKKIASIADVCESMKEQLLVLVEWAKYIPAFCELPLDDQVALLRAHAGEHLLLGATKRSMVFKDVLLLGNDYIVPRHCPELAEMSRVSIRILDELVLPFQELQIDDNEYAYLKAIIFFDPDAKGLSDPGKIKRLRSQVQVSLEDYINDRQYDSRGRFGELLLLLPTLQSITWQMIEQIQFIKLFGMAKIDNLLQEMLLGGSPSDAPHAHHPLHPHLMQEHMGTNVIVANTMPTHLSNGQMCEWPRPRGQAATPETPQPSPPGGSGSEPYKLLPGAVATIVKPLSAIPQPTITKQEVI
Outline: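 Multiplexed reporter assay: transfected HepG2, 24 h exposure, total RNA → oligo(dT) RT → PCR → 6-FAM extension → HpaI digest → CE fluorescence. DMSO = negative control.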

[19] = ATG_M_06_TRANS: Attagene TRANS-FACTORIAL HepG2 Assay for M06 Transcription Factor (Internal Marker) (AID 2282983); settings: HepG2 Attagene TRANS M06 internal marker reporter
Outline: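 Background control endpoint: reporter mRNA from transiently transfected HepG2 after 24 h dosing, detected by RT-PCR with capillary electrophoresis fluorescence. Analysed for gain versus DMSO.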

[20] = biological target: Bile acid receptor (Homo sapiens) (UniProt Q96RI1); assay: ATG_FXR_TRANS: Attagene TRANS-FACTORIAL HepG2 Assay for Farnesoid X Receptor (FXR) (AID 2282979); settings: HepG2 Attagene TRANS FXR-GAL4 reporter transcription;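 note: hits raise reporter mRNA above DMSO so AC50 marks FXR activation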
Outline: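 Transient transfection of HepG2 with multiplexed GAL4-UAS reporter units; exogenous FXR-GAL4 chimera. Dose 24 h → TriZol RNA → oligo(dT) RT → PCR, 6-FAM primer extension, HpaI cut → CE. Gain vs DMSO.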

Measured: AC50

O=C(C=Cc1ccccc1)OCCc1ccccc1
inactive: [1] | [2] | [3] | [5] | [7] | [8] | [9] | [10] | [11] | [12] | [13] | [14]
active: [4] 28 µM | [6] 29.4 µM

CCOC(=O)/C=C\C(=O)OCC
inactive: [1] | [2] | [3] | [4] | [6] | [15] | [7] | [8] | [16] | [10] | [17] | [18] | [12] | [13]

C=C(C)C1CC=C(C)C(OC(C)=O)C1 (configuration not stated)
inactive: [1] | [2] | [3] | [4] | [6] | [15] | [7] | [8] | [16] | [10] | [18] | [12] | [14]

CC(CC=O)CC(C)(C)C (configuration not stated)
inactive: [1] | [2] | [3] | [4] | [5] | [6] | [7] | [8] | [9] | [11] | [17] | [13]

CCCCCCCO
active: [6] 67.1 µM
inactive: [1] | [2] | [3] | [4] | [5] | [7] | [8] | [11] | [19] | [12] | [13] | [14]

CC=C(C)C=CC=C(C)C
inactive: [1] | [2] | [3] | [5] | [6] | [7] | [11] | [18] | [19] | [14]
active: [4] 27.7 µM

CCOC(=O)[C@H](O)[C@@H](O)C(=O)OCC
inactive: [1] | [2] | [3] | [4] | [5] | [6] | [8] | [9] | [10] | [11] | [17] | [12] | [14]

C=CC(=O)NCOCCCC
inactive: [1] | [2] | [3] | [5] | [7] | [19] | [12] | [13] | [14]
active: [4] 49.8 µM

C=CC(=O)NC(C)(C)C
inactive: [1] | [2] | [3] | [4] | [5] | [6] | [7] | [17] | [18] | [19] | [13]

O=C(Cl)c1ccc(C(=O)Cl)cc1
inactive: [1] | [2] | [3] | [4] | [5] | [6] | [7] | [8] | [9] | [10] | [11] | [12] | [13] | [14]

CCNc1nc(NC(C)(C)C)nc(OC)n1
active: [4] 19.3 µM
inactive: [1] | [2] | [3] | [5] | [6] | [7] | [8] | [10] | [20] | [17] | [14]
